The source of these data is PubChem BioAssay AID1566 (Sanford-Burnham Center for Chemical Genomics, 2009).

Molecules are shown by their SMILES. Where “and” joins values, the source holds several entries; their conditions need not be identical. Equal values may be shown once. Out of some 290,000 compounds screened, about 1,800 (0.62%) were called active. The sample holds actives, similar compounds and a random draw of the others, so the mix is not that of the screen. Cut-off read from the data, not from the text of the source: active = inhibition above about 50%; inactive = the rest.

The assay can be described thus: NOD2 signaling inhibitors, cell-based, luminescence, uHTS, HEK293 (AID 1566). Particulars: HEK293 NOD2/NF-kB luciferase reporter, at 4 µM, active compounds read high. On the technique in general: In a reporter assay the amount or activity of a reporter protein is the signal.
Broadly, the inhibition is the relative decrease from the control value, in per cent. For the molecule `COc1cc(/C=C2\SC(=O)N(CC(=O)Nc3ccccc3F)C2=O)cc(Cl)c1O`, the inhibition is 18.4% (inactive).

In the case of `Cc1cccc(Nc2ncnc(N)c2[N+](=O)[O-])n1`, the inhibition was 32% (inactive). Regarding `Cc1ccc2nc(NC(=O)c3ccccc3F)sc2c1`, the inhibition was -152% (inactive). Take `CCCCn1c(=O)c(CCC(=O)OCC(=O)Nc2cccc3ccccc23)nc2ccccc21`: the inhibition was 15.7% (inactive). The result for `COc1ccc(OCCSc2nc(C)c(Cc3ccccc3)c(=O)[nH]2)cc1` reads 25.5% (inactive). For the molecule `COc1ccc(OC)c(NC(=O)c2cc3n(n2)C(C(F)(F)F)CC(c2ccc4c(c2)OCO4)N3)c1` (stereo not given), the inhibition is 35.2% (inactive).

For `CNC(=S)N1CCN(c2nc(-c3ccc(Cl)cc3)cs2)CC1`, the inhibition is 11.2% (inactive).

Consider `CCC(=O)N1CCc2cc(S(=O)(=O)CCC(=O)NC(C)CC)ccc21` (stereo not given), for which the inhibition is 10.4% (inactive). Regarding `COc1ccc(/C(N)=N/OC(=O)Cc2ccccc2[N+](=O)[O-])cc1`, the inhibition is -2.6% (inactive). `O=C(Nc1cnc2ccccc2c1)c1ccncc1`: the inhibition was -72% (inactive).

For the molecule `O=C(CSc1nncc(=O)[nH]1)Nc1cccc([N+](=O)[O-])c1`, the inhibition was 67.8% (active). As for `O=C(Nc1ccc2snnc2c1)N1CCCCC1`, the inhibition was 3.3% (inactive).

On to `S=C(NCc1ccncc1)Nc1ccccc1`, for which the inhibition is 16.2% (inactive). The result for `CN1C(=O)/C(=C/c2ccccc2F)Sc2ccc(C(=O)N3CCCC3)cc21` reads 37.3% (inactive); that for `CCOC(=O)N1CCN(C(=O)C2CCCN(c3ncnc4c3nc3n4CCCCC3)C2)CC1` (stereo not given), 7.5% (inactive). To `Cc1cccc(C(=O)c2cn[nH]c2-c2ccccc2O)c1` belongs -3.8% (inactive); to `COc1cc(/C=C/C(=O)OCC(=O)NC2CC2)cc(S(=O)(=O)N2CCc3ccccc32)c1OC`, 15% (inactive).

Regarding `Cc1ccccc1-n1c(SC2CCOC2=O)nnc1-c1ccncc1` (stereo not given), the inhibition was 51.5% (active). Turning to `Clc1ccc(Nc2nc(N3CCOCC3)nc(N3CCOCC3)n2)cc1Cl`, the inhibition was 8.7% (inactive). For the molecule `C(=N\Nc1nc2ccccc2[nH]1)/c1ccc2c(c1)OCCO2`, the inhibition is -126% (inactive).

For the molecule `Cc1onc(-c2ccccc2)c1NC(=O)N(CCC(=O)O)Cc1ccccc1`, the inhibition is 15.3% (inactive). For `CCOc1ccc(/C=N/n2c(C)nnc2C)cc1OC`, the inhibition is 8% (inactive). For the molecule `Cc1cc(=O)[nH]c(SCc2ccc(Cl)cc2Cl)n1`, the inhibition was 4.6% (inactive). Turning to `COc1ccc(NC(=O)c2ccc(NCC3CCCO3)c([N+](=O)[O-])c2)cc1` (stereo not given), the inhibition is 13.3% (inactive). To `Cn1c(=O)n(CC(=O)O)c(=O)c2c1nc1n2CCCN1CCc1ccccc1` belongs 4.6% (inactive). For `CC(=O)Nc1cccc(-n2nnc(SCC(=O)Nc3ccccc3)n2)c1`, the inhibition is 0.6% (inactive). Consider `CCc1ccc(S(=O)(=O)NCc2cn3ccsc3n2)s1`, for which the inhibition is 13.4% (inactive).

With `COc1cccc(/C=N/Nc2ccc([N+](=O)[O-])cc2)c1O`, the inhibition is -64% (inactive). On to `COc1ccc2c(c1)cc(C(=O)N[C@H](C(=O)N1CCC(C(=O)O)CC1)C(C)C)n2C`, for which the inhibition is -3.6% (inactive). Turning to `O=C(O)c1ccc(N/N=C/c2ccc3c(c2)OCO3)cc1`, the inhibition is 66.8% (active). Consider `Cc1cc(C)cc(-n2ncc3c2CCCC3NC(=O)C2(C(N)=O)CC2)c1` (stereo not given), for which the inhibition was 7.2% (inactive). In the case of `CCOc1ccccc1C(=O)N1CCN(c2cccc(Cl)c2)CC1`, the inhibition is -14% (inactive).

On to `COC(=O)c1ccc2nc(NC(=O)C(C)(C)C)sc2c1`, for which the inhibition is -3.1% (inactive). In the case of `Cc1cccc(-c2nc3c(c(SCC(=O)N4CCOCC4)n2)Cc2c(CO)cnc(C)c2O3)c1`, the inhibition was 42.3% (inactive). In the case of `CC(=O)Nc1ccc(OS(=O)(=O)c2ccc(Cl)cc2)cc1`, the inhibition is 12.5% (inactive).

Regarding `BrC(=C\c1ccccc1)/C=N/Nc1nc(N2CCOCC2)nc(N2CCOCC2)n1`, the inhibition is -54.1% (inactive). The result for `CSc1nsc(SCC(=O)NCc2ccccc2)n1` reads -5.3% (inactive); that for `O=c1[nH]c(C2CCN(S(=O)(=O)Cc3ccccc3)CC2)nc2c1nnn2Cc1ccccc1`, 5% (inactive); that for `Cc1ccc(NC(=O)C2=NNC(=O)CC2)cc1F`, -17.2% (inactive). `Cc1ccc(C)c(C(=O)CSc2n[nH]c(-c3ccncc3)n2)c1`: the inhibition was 11% (inactive). As to `CC(C)CCOc1cccc(OCC(=O)Nc2ccncc2)c1`, the inhibition was 60% (active). Take `COc1ccc([N+](=O)[O-])c(S(=O)(=O)c2ccccc2)n1`: the inhibition is 29% (inactive). In the case of `c1ccc2c(-c3c[nH]c4ccccc34)c3ccccc3nc2c1`, the inhibition was 0% (inactive).

As to `COc1ccc(-c2cnn3cc(-c4cccc(Cl)c4)cnc23)cc1`, the inhibition is -3.7% (inactive). As for `Cc1ccc(C2/C(=C(/O)c3cnn(-c4ccccc4)c3C)C(=O)C(=O)N2CCN2CCOCC2)o1` (stereo not given), the inhibition is -58.4% (inactive). As for `NC(=O)c1cc([N+](=O)[O-])ccc1NCCN1C(=O)c2ccc(C(=O)O)cc2C1=O`, the inhibition is 17.5% (inactive). For the molecule `O=C(O)c1c2c(nc3ccccc13)/C(=C/c1ccc(O)cc1)CCC2`, the inhibition was 11.1% (inactive).

Take `Cc1cc2ncn(C3CC(=O)N(C)C3=O)c2cc1C` (stereo not given): the inhibition is 10.1% (inactive). For `O=C(Nc1ccc2ccccc2n1)Nc1ccccc1F`, the inhibition is -1.1% (inactive). Regarding `CCCN1C(=O)/C(=C/c2c(N3CCNC(=O)C3CC(=O)OCC)nc3c(C)cccn3c2=O)SC1=S` (stereo not given), the inhibition was 44.3% (inactive).

Consider `CCOC(=O)CNC(=O)CSc1ccc2nnc(-c3ccc(F)cc3)n2n1`, for which the inhibition was 8.4% (inactive). To `OCC[C@@H]1C[C@H](O)[C@@H](O)[C@]2(Cc3ccccc3CCO2)O1` belongs -4.1% (inactive); to `C=CCc1cccc2cc(C(=O)Nc3cccc(C(=O)O)c3)c(=O)oc12`, -0.7% (inactive); to `Cc1nn(C)c(C)c1CCC(=O)N1CCCC(C(=O)c2cccc(OC(C)C)c2)C1` (stereo not given), 14.2% (inactive). Turning to `CC(=O)Nc1cccc(NC(=O)CSc2nnc(NC(=O)C3CC3)s2)c1`, the inhibition is 2.1% (inactive).

With `CC(C)(C)C(=O)Nc1ccc(-c2cnco2)cc1`, the inhibition is 2.7% (inactive). To `O=C(Nc1ccc(N2CCCCCC2)cc1)c1ccccc1Cl` belongs -104% (inactive); to `Cc1nnsc1C(=O)NC1CCCc2c1cnn2-c1ccccc1F` (stereo not given), 51.1% (active).

Turning to `COc1sc(SC)cc1/C=N/NC(=O)c1ccncc1`, the inhibition is 12.3% (inactive). In the case of `O=S(=O)(c1ccccc1)N1CCN(c2cc(-c3ccccc3)nc3ncnn23)CC1`, the inhibition was 43.4% (inactive). Regarding `N#CC1=C(SCC(=O)Nc2ccc(C(=O)O)cc2)NC(=O)CC1c1ccco1` (stereo not given), the inhibition is -4.5% (inactive).

As to `CC1CCN(C(=O)c2ccc(CS(=O)(=O)Cc3ccccc3)cc2)CC1`, the inhibition is 12.8% (inactive). The result for `COc1cc(CN2CCC(Cc3ccccc3)CC2)cc([N+](=O)[O-])c1O` reads -1.9% (inactive); that for `Cc1ccc(-c2cc3c(N=O)c4ccccc4c-3n[nH]2)cc1`, 70.7% (active). For the molecule `Cc1cc(C)c[n+](C(C)C(=O)c2ccc(-c3ccccc3)cc2)c1` (stereo not given), the inhibition is 53.1% (active). For the molecule `Cc1oc(-c2ccc3c(c2)OCCO3)cc1C(=O)NCC(=O)O`, the inhibition was 18% (inactive).

For the molecule `O=C(O)CN1C(=O)C2C3CC(C2C1=O)C1C(c2ccc(Cl)cc2)c2sc(=O)[nH]c2SC31` (stereo not given), the inhibition is 3.8% (inactive). As to `N#CC(c1nc2ccccc2nc1N1CCCCC1)S(=O)(=O)c1ccc(Cl)cc1` (stereo not given), the inhibition is 55.3% (active). The result for `CC(C)C(=O)OCc1cn(-c2ccc(Cl)c(Cl)c2)nn1` reads 10.3% (inactive).

Consider `Oc1ccc(-c2nc3ccccc3s2)cc1`, for which the inhibition was -198% (inactive). The result for `O=C(CN1C(=O)c2ccccc2S1(=O)=O)c1cccc(Br)c1` reads 0.6% (inactive).

Regarding `COc1ccc(/C=N/n2cnc3c([nH]c4ccc(F)cc43)c2=O)cc1CN1CCCC1`, the inhibition was 12.1% (inactive). Consider `Cc1cccnc1Nc1ncnc(N)c1[N+](=O)[O-]`, for which the inhibition was 3.6% (inactive). To `CNC(=O)N(O)C1N(/N=C/c2cc(Br)ccc2O)C(=S)SC1(C)C` (stereo not given) belongs 13.6% (inactive); to `COc1ccccc1C(CNc1ncnc2sc(C)c(C)c12)N(C)C` (stereo not given), 18.9% (inactive). Take `O=C(Cc1ccccc1)NNC(=O)C1CC=CCC1` (stereo not given): the inhibition was 5.2% (inactive).

For the molecule `CCOC(=O)c1sc2nc(C)nc(NCc3ccccc3)c2c1C`, the inhibition was 22% (inactive). In the case of `CC1(C)CC(=O)C=C(NCc2cccs2)C1`, the inhibition is 1.3% (inactive). `CCn1cc(S(=O)(=O)Nc2cc(C(=O)OC)ccc2C)cn1`: the inhibition is 8.3% (inactive). `O=c1cc(CSc2nc3ccccc3c(=O)[nH]2)c2ccc(O)cc2o1`: the inhibition was 70.3% (active). Turning to `O=C(N/N=C/c1ccccc1O)C1CC(=O)N(c2ccc(Cl)cc2)C1` (stereo not given), the inhibition was 47.3% (inactive). As for `CCNC(=S)N1CCN(CC(=O)Nc2ccc(OC)cc2)CC1`, the inhibition is -3.6% (inactive).

Take `O=C(NC(Cc1ccc2c(c1)OCO2)C(=O)NC(Cc1ccccc1)C(=O)O)c1ccccc1` (stereo not given): the inhibition is 0% (inactive). Turning to `Cc1ccc(CCNC(=O)c2cc(-c3ccncc3)nc3ccc(S(=O)(=O)N4CCOCC4)cc23)cc1`, the inhibition was -13.8% (inactive). Turning to `O=c1cc(O)nc(SCc2ccccc2)n1-c1ccccc1`, the inhibition is 13.3% (inactive) and 9.4% (inactive). On to `COc1ccc(-c2nc(-c3ccccn3)no2)cc1`, for which the inhibition is 84% (active).

Regarding `Cc1ccc(Oc2nc3ccccn3c(=O)c2/C=C(\C#N)C(=O)NC2CCS(=O)(=O)C2)c(C)c1` (stereo not given), the inhibition was 0.4% (inactive). As to `CCC(=O)c1ccccc1OCCN1CCN(Cc2ccccc2)CC1`, the inhibition was 2.5% (inactive).

For `O=[N+]([O-])c1ccc(Nc2ccccc2)c2nonc12`, the inhibition was 42% (inactive). The result for `Cc1ccc(S(=O)(=O)N2CCCCC2)cc1NC(=O)CSc1ncnc2ccccc12` reads -36.1% (inactive). With `COc1ccc(/C=N/OCC(=O)Nc2nc3ccccc3s2)cc1OC`, the inhibition is -1.1% (inactive). With `O=C(Nc1ccc(N2CCCCC2)cc1)c1ccccn1`, the inhibition was 69.8% (active).

With `O=C(CNc1ccc2ccccc2c1)N/N=C/c1ccc([N+](=O)[O-])o1`, the inhibition is -4.1% (inactive). With `CCOC(=O)c1cccc(NC(=O)COC)c1`, the inhibition is 4.6% (inactive). As for `CC1(C)Cc2ccccc2C2=C(C(=O)N3CCCCCC3)C(=O)C(=O)N21`, the inhibition was 16.7% (inactive).
